Records with an inconclusive call do not appear. Active and inactive are the calls of the source. Calls come from the whole dose curve; as a rule, active = well fitted inhibition curve with a large enough effect; inconclusive = small, poorly fitted or top-dose-only effect; inactive = no such curve, though single readings can be large or run the other way.
What follows are molecules tested against Dual specificity protein kinase CLK2 (Homo sapiens) (UniProt P49760) (assay: Reaction Biology data for inhibitors of CLK2: Probe SAR). Conditions: Reaction Biology CLK2 kinase assay, 10 uM ATP; series mostly up to 10 µM; activity change, negative = inhibition: at the top concentration.
Dual specificity protein kinase CLK2 (Homo sapiens), sequence (P49760 whole entry, looked up, canonical isoform): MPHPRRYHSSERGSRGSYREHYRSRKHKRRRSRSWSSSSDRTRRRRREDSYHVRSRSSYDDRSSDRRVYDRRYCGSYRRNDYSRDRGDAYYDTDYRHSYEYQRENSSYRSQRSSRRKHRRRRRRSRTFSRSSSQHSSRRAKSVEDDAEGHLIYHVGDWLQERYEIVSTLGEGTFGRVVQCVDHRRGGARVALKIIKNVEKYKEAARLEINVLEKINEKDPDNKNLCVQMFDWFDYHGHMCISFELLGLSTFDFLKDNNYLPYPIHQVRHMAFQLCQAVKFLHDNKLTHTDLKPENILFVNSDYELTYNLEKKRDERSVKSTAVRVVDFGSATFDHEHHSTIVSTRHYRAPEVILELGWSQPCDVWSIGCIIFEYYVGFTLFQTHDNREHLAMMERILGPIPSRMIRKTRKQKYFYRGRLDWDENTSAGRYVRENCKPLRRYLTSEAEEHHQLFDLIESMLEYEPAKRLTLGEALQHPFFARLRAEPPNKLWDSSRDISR
Excerpt: Alternative splicing of pre-mRNAs plays a major role in the regulation of eukaryotic gene expression. Alternative splicing is now thought to be one of the primary reasons for the complexity of higher organisms leading to an average of three protein isoforms per gene. Aberrant splicing can lead to a number of diseases and is known to play a role in rare genetic diseases such as progeria syndrome. Hutchinson-Gilford Progeria Syndrome (HGPS) is a pediatric premature aging disease caused by a spontaneous mutation in the lamin A/C (LMNA) gene due to a single point mutation in the lamin A gene effecting 1 in 4 million people. To identify both specific splicing modulators of the lamin A gene as well as general splicing modulators, a cell-based HTS assay was developed using a minigene reporter system (AIDs, 1459 & 1487). […] This AID summarizes the characterization of lead compounds in Clk2. NIH Molecular Libraries Probe Production Centers Network [MLPCN] NIH Chemical Genomics Center [NCGC] MLPCN Grant: MH084827 Assay Submitter (PI): Tom Misteli
Compound IC50s were determined at Reaction Biology (http://www.reactionbiology.com) with ten concentration points starting at 10 uM in the assay using a 3-fold dilution series. The control compound staurosporine was also tested in the 10-dose IC50 mode with the same 3-fold serial dilution, again starting at 10 uM. All kinase reactions were performed using 10 uM ATP in the assay. 100% activity was taken from kinase reactions with DMSO alone (the vehicle used for compound stock solutions).

Potency, active:
Brc1ccc(CNc2nccc(-c3ccc4c(c3)OCO4)n2)cc1Br 29.6 nM, c1cncc(CNc2ccnc(-c3ccc4cn[nH]c4c3)n2)c1 1900 nM, c1cc(-c2ccc3c(c2)OCO3)nc(Nc2ccc3c(c2)OCO3)n1 259 nM, Clc1ccc(CNc2nccc(-c3ccc4c(c3)OCO4)n2)cc1Cl 20.4 nM, c1nc(NCC2CCCO2)c2cc(-c3ccc4c(c3)OCO4)ccc2n1 (stereo unspecified) 358 nM, Clc1cc(Cl)cc(CNc2ncncc2-c2ccc3c(c2)OCO3)c1 231 nM, COc1ccc(-c2ccnc(NCc3ccc(Cl)c(Cl)c3)n2)cc1 409 nM, Clc1ccc(CNc2nccc(-c3ccc4cn[nH]c4c3)n2)cc1Cl 429 nM, Cc1nc(CNc2ncnc3ccc(-c4ccc5c(c4)OCO5)cc23)cs1 187 nM, FC(F)(F)c1cc(Br)cc(Nc2nccc(-c3ccc4c(c3)OCO4)n2)c1 344 nM, c1cncc(CNc2nccc(-c3ccc4c(c3)OCO4)n2)c1 59.8 nM, COc1ccc(-c2ccnc(NCc3ccc(Cl)cc3)n2)cc1 1090 nM, Clc1ccc(CNc2nccc(-c3ccc4[nH]ncc4c3)n2)cc1Cl 190 nM, FC(F)(F)c1cccc(Nc2nccc(-c3ccc4c(c3)OCO4)n2)c1 52.1 nM, Clc1cc(Cl)cc(CNc2nccc(-c3ccc4c(c3)OCO4)n2)c1 23.4 nM, Cc1nc(CN(C)c2ncnc3ccc(-c4ccc5c(c4)OCO5)cc23)cs1 44.8 nM, Cc1nc(CN(C)c2ncnc3ccc(-c4ccc5[nH]ncc5c4)cc23)cs1 160 nM, O=[N+]([O-])c1cc(Nc2nccc(-c3ccc4c(c3)OCO4)n2)cc(C(F)(F)F)c1 39.8 nM, Cc1c(-c2ccnc(NCc3cccnc3)n2)sc(=O)n1C 576 nM, Clc1ccc(CNc2nccc(-c3ccc4c(c3)OCCO4)n2)cc1Cl 39.1 nM, c1cncc(CNc2ccnc(-c3ccc4[nH]ncc4c3)n2)c1 665 nM, Cc1c(-c2ccnc(NCc3ccc(Cl)cc3)n2)sc(=O)n1C 700 nM, Clc1ccc(CNc2ncncc2-c2ccc3c(c2)OCO3)cc1Cl 1560 nM, c1cncc(CNc2nccc(-c3ccc4[nH]ncc4c3)n2)c1 462 nM, Brc1cc(Br)cc(CNc2nccc(-c3ccc4c(c3)OCO4)n2)c1 41.4 nM

Activity change, negative = inhibition, inactive:
COc1ccc(-c2ccnc(NCc3ccc(Cl)c(Cl)c3)n2)cc1OC -20.3%, COc1cccc(-c2ccnc(NCc3ccc(Cl)cc3)n2)c1 -39.2%, Clc1ccc(Nc2nccc(-c3ccc4c(c3)OCO4)n2)cc1 -45%, c1cncc(CNc2ncncc2-c2ccc3c(c2)OCO3)c1 -42.4%, COc1cccc(-c2ccnc(NCc3ccc(Cl)c(Cl)c3)n2)c1 -45.2%, Clc1ccc(CNc2ccnc(-c3ccc4c(c3)OCO4)n2)cc1Cl -27.8%
